# Records with an inconclusive call do not appear. Where a call stands in place of a potency, no number is given. The source made the active and inactive calls. The call rests on the fitted dose curve; in most records, active means well fitted inhibition curve with a large enough effect; inconclusive means small, poorly fitted or top-dose-only effect; inactive means flat fitted curve, though single readings scatter. Peptide text beside a SMILES is read from it.
# Columns and labels:
# Assay in all cases: qHTS profiling for inhibitors of Plasmodium falciparum proliferation (AID 504749); further: nearly all actives have a fitted effect of over 60% in size
# Details in all cases: P. falciparum in erythrocytes, SYBR Green DNA, 72 h; series mostly up to 28.7 µM
# CP247 = system: CP247
# Summary of the method: (§1)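 Infected RBCs, 0.3% parasitemia/2.5% Hct final; cpd 72 h, 37 C, 5% CO2; lysis buffer with saponin/triton/SYBR Green I, o/n RT dark; FI 485/535; norm. to artemisinin (0.29 uM) and DMSO.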
# CP250 = system: CP250
# Summary of the method: as §1
# CP252 = system: CP252
# Summary of the method: as §1
# CP256 = system: CP256
# Summary of the method: as §1
# CP260 = system: CP260
# Summary of the method: as §1
# CP262 = system: CP262
# Summary of the method: as §1
# CP265 = system: CP265
# Summary of the method: as §1
# CP266 = system: CP266
# Summary of the method: as §1
# CP268 = system: CP268
# Summary of the method: as §1
# CP269 = system: CP269
# Summary of the method: as §1
# CP286 = system: CP286
# Summary of the method: as §1
# CP291 = system: CP291
# Summary of the method: as §1
# CP297 = system: CP297
# Summary of the method: as §1
# CP305 = system: CP305
# Summary of the method: as §1
# CP315 = system: CP315
# Summary of the method: as §1
# CP325 = system: CP325
# Summary of the method: as §1
# CP329 = system: CP329
# Summary of the method: as §1
# CP335 = system: CP335
# Summary of the method: as §1
# DFO2036 = system: DFO2036
# Summary of the method: as §1
# DIV14 = system: DIV14
# Summary of the method: as §1
# Potency means the concentration at half of the fitted maximal effect.
Structure (SMILES),Potency (CP247),Potency (CP250),Potency (CP252),Potency (CP256),Potency (CP260),Potency (CP262),Potency (CP265),Potency (CP266),Potency (CP268),Potency (CP269),Potency (CP286),Potency (CP291),Potency (CP297),Potency (CP305),Potency (CP315),Potency (CP325),Potency (CP329),Potency (CP335),Potency (DFO2036),Potency (DIV14)
CC(O)CO (stereo not given),inactive,inactive,inactive,inactive,inactive,inactive,inactive,inactive,inactive,inactive,inactive,inactive,inactive,inactive,inactive,inactive,inactive,inactive,inactive,inactive
CCCCC(C)(O)C/C=C/[C@H]1[C@H](O)CC(=O)[C@@H]1CCCCCCC(=O)OC (stereo not given in full),inactive,inactive,inactive,inactive,inactive,inactive,inactive,inactive,inactive,inactive,inactive,inactive,inactive,inactive,inactive,inactive,inactive,inactive,inactive,inactive
CO[C@H]1C[C@@H]2CC[C@@H](C)[C@@](O)(O2)C(=O)C(=O)N2CCCC[C@H]2C(=O)O[C@H]([C@H](C)C[C@@H]2CC[C@@H](OCCO)[C@H](OC)C2)CC(=O)[C@H](C)/C=C(\C)[C@@H](O)[C@@H](OC)C(=O)[C@H](C)C[C@H](C)/C=C/C=C/C=C/1C,1260 nM (active),3160 nM (active),1260 nM (active),3550 nM (active),2000 nM (active),3010 nM (active),1120 nM (active),6010 nM (active),4260 nM (active),4260 nM (active),3160 nM (active),4260 nM (active),3790 nM (active),4780 nM (active),4260 nM (active),4780 nM (active),4780 nM (active),1510 nM (active),1410 nM (active),1690 nM (active)
Cc1ccccc1OCC(O)CNCCOc1ccc(C(N)=O)cc1 (stereo not given),inactive,inactive,inactive,inactive,inactive,inactive,inactive,inactive,inactive,inactive,inactive,inactive,inactive,inactive,inactive,inactive,inactive,inactive,inactive,inactive
CC(=O)N[C@@H](CC(=O)O)C(=O)N[C@@H](CCC(=O)O)C(=O)O (Ac-Asp-Glu-OH),inactive,inactive,inactive,inactive,inactive,inactive,inactive,inactive,inactive,inactive,inactive,inactive,inactive,inactive,inactive,inactive,inactive,inactive,inactive,inactive
CO[C@H](C(=O)[C@@H](O)[C@@H](C)O)C1Cc2cc3cc(O[C@H]4C[C@@H](O[C@H]5C[C@@H](O)[C@H](O)[C@@H](C)O5)[C@@H](O)[C@@H](C)O4)c(C)c(O)c3c(O)c2C(=O)[C@H]1O[C@H]1C[C@@H](O[C@H]2C[C@@H](O[C@H]3C[C@](C)(O)[C@H](O)[C@@H](C)O3)[C@H](O)[C@@H](C)O2)[C@H](O)[C@@H](C)O1 (stereo not given in full),355 nM (active),199 nM (active),178 nM (active),251 nM (active),112 nM (active),1690 nM (active),282 nM (active),1690 nM (active),1350 nM (active),1350 nM (active),89.1 nM (active),1200 nM (active),2690 nM (active),757 nM (active),3380 nM (active),1690 nM (active),1690 nM (active),151 nM (active),112 nM (active),601 nM (active)
C[C@@H]1CCC2[C@@H](C)[C@@H](O)O[C@@H]3O[C@@]4(C)CC[C@@H]1[C@@]23OO4 (stereo not given in full),3.2 nM (active),2.8 nM (active),2.5 nM (active),2.2 nM (active),1.3 nM (active),6 nM (active),0.9 nM (active),7.6 nM (active),3.8 nM (active),4.8 nM (active),2.5 nM (active),4.3 nM (active),4.8 nM (active),3.8 nM (active),6.7 nM (active),4.8 nM (active),6 nM (active),2.7 nM (active),1.6 nM (active),3 nM (active)
CCOC(C)=O,inactive,inactive,inactive,inactive,inactive,inactive,inactive,inactive,inactive,inactive,inactive,inactive,inactive,inactive,inactive,inactive,inactive,inactive,inactive,inactive
CCN(CC)Cc1cc(Nc2ccnc3cc(Cl)ccc23)ccc1O,100 nM (active),17.8 nM (active),100 nM (active),89.1 nM (active),20 nM (active),72.1 nM (active),20 nM (active),102 nM (active),51 nM (active),45.5 nM (active),31.6 nM (active),45.5 nM (active),90.7 nM (active),40.5 nM (active),287 nM (active),57.3 nM (active),90.7 nM (active),40.5 nM (active),56.2 nM (active),80.9 nM (active)
CCCCCCCC/C=C\CCCCCCCC(=O)O,inactive,inactive,inactive,inactive,inactive,inactive,inactive,inactive,inactive,inactive,inactive,inactive,inactive,inactive,inactive,inactive,inactive,inactive,inactive,inactive
O=C1C(=O)c2ncccc2-c2cccnc21,1580 nM (active),1260 nM (active),2510 nM (active),1000 nM (active),891 nM (active),6010 nM (active),891 nM (active),849 nM (active),1510 nM (active),1200 nM (active),1000 nM (active),1690 nM (active),1070 nM (active),1200 nM (active),2690 nM (active),1900 nM (active),1200 nM (active),536 nM (active),1000 nM (active),953 nM (active)
CC1(C)S[C@@H]2[C@H](NC(=O)[C@@H](NC(=O)N3CCNC3=O)c3ccccc3)C(=O)N2[C@H]1C(=O)O,inactive,inactive,inactive,inactive,inactive,inactive,inactive,inactive,inactive,inactive,inactive,inactive,inactive,inactive,inactive,inactive,inactive,inactive,inactive,inactive
COC(=O)[C@H]1[C@H]2C[C@@H]3c4[nH]c5ccccc5c4CCN3C[C@H]2C[C@@H](OC(=O)c2cc(OC)c(OC)c(OC)c2)[C@@H]1OC,398 nM (active),447 nM (active),398 nM (active),398 nM (active),282 nM (active),1200 nM (active),398 nM (active),1070 nM (active),601 nM (active),675 nM (active),282 nM (active),675 nM (active),190 nM (active),849 nM (active),849 nM (active),757 nM (active),151 nM (active),151 nM (active),355 nM (active),190 nM (active)
Nc1c(N=Nc2ccc(-c3ccc(N=Nc4cc(S(=O)(=O)O)c5ccccc5c4N)cc3)cc2)cc(S(=O)(=O)O)c2ccccc12,inactive,inactive,inactive,inactive,inactive,inactive,inactive,inactive,inactive,inactive,inactive,inactive,inactive,inactive,inactive,inactive,inactive,inactive,inactive,inactive
CC1=CCC(C(C)(C)O)CC1 (stereo not given),inactive,inactive,inactive,inactive,inactive,inactive,inactive,inactive,inactive,inactive,inactive,inactive,inactive,inactive,inactive,inactive,inactive,inactive,inactive,inactive
CCC(=O)NCCC1CCc2ccc3c(c21)CCO3 (stereo not given),inactive,inactive,inactive,inactive,inactive,inactive,inactive,inactive,inactive,inactive,inactive,inactive,inactive,inactive,inactive,inactive,inactive,inactive,inactive,inactive
C#CCOc1ccc2c(C)cc(=O)oc2c1,inactive,inactive,inactive,inactive,inactive,inactive,inactive,inactive,inactive,inactive,inactive,inactive,inactive,inactive,inactive,inactive,inactive,inactive,inactive,inactive
Cc1cc(C(=O)NNCc2ccccc2)no1,inactive,inactive,inactive,inactive,inactive,inactive,inactive,inactive,inactive,inactive,inactive,inactive,inactive,inactive,inactive,inactive,inactive,inactive,inactive,inactive
CCCCCCCCCCCCCC[n+]1ccc(C)cc1,3980 nM (active),3980 nM (active),4470 nM (active),5010 nM (active),2510 nM (active),inactive,4470 nM (active),4260 nM (active),1690 nM (active),1690 nM (active),1260 nM (active),4260 nM (active),4780 nM (active),2390 nM (active),4780 nM (active),3380 nM (active),4260 nM (active),4260 nM (active),4470 nM (active),1690 nM (active)
CCCCCCCCCCCCCCCC(=O)OCC(COC(=O)CCCCCCCCCCCCCCC)OC(=O)CCCCCCCCCCCCCCC,inactive,inactive,inactive,inactive,inactive,inactive,inactive,inactive,inactive,inactive,inactive,inactive,inactive,inactive,inactive,inactive,inactive,inactive,inactive,inactive
CC(=O)Oc1c(C)cc(OCC(O)CNC(C)C)c(C)c1C (stereo not given),inactive,inactive,inactive,inactive,inactive,inactive,inactive,inactive,inactive,inactive,inactive,inactive,inactive,inactive,inactive,inactive,inactive,inactive,inactive,inactive
CCCCC/C=C\C/C=C\CCCCCCCC(=O)O,inactive,inactive,inactive,inactive,inactive,inactive,inactive,inactive,inactive,inactive,inactive,inactive,inactive,inactive,inactive,inactive,inactive,inactive,inactive,inactive

# Source: PubChem BioAssay (NCATS)
